Assay results published in PubChem BioAssay AID1159580 (chemical genetic matrix, 2015).
Several values for one entry are separate records, joined by “and”; a condition that tells them apart may be missing. Identical values can stand only once. The campaign covered roughly 5,500 compounds. About 2,000 (36%) were called active. Another 18% or so got no clear call; they are omitted. Rule as the data show it: active = normalized growth mostly below about 0.91 (no sharp cut-off); inconclusive = no clear call, values can overlap the other calls; inactive = mostly above about 0.92. Some of the results follow.

Assay: chemical genetic growth profiling, strain panel (AID 1159580);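 also: tested at 20 µM; growth read once vehicle control cultures reached saturation at 30 °C; 1 = growth at the plate median or of vehicle wells; lower values mean less growth of the strain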
Settings: S. cerevisiae deletion strains, growth OD

Measured: normalized growth

OCc1ccccc1O[C@@H]1O[C@H](CO)[C@@H](O)[C@H](O)[C@H]1O
inactive: locus YAL013W, strain DEP1, stronger effect = lower value 0.994 | locus YAL021C, strain ccr4, stronger effect = lower value 0.98 | locus YAL026C, strain drs2, stronger effect = lower value 0.99 | locus YAL030W, strain snc1, stronger effect = lower value 0.964 | locus YBL061C, strain skt5, stronger effect = lower value 0.983 | locus YBR009C, strain hhf1, stronger effect = lower value 0.977 | locus YBR021W, strain FUR4, stronger effect = lower value 1.04 | locus YBR023C, strain chs3, stronger effect = lower value 0.99 | locus YBR171W, strain sec66, stronger effect = lower value 0.98 | locus YBR229C, strain ROT2, stronger effect = lower value 0.95 | locus YBR231C, strain swc5, stronger effect = lower value 0.983 | locus YBR279W, strain paf1, stronger effect = lower value 0.983 | locus YCL011C, strain gbp2, stronger effect = lower value 0.98 | locus YCL016C, strain dcc1, stronger effect = lower value 0.991 | locus YCL029C, strain bik1, stronger effect = lower value 0.994 | locus YCL069W, strain vba3, stronger effect = lower value 1 | locus YCR088W, strain abp1, stronger effect = lower value 0.98 | locus YDL005C, strain med2, stronger effect = lower value 0.989 | locus YDL035C, strain GPR1, stronger effect = lower value 1 | locus YDL040C, strain nat1, stronger effect = lower value 0.994 | locus YDL074C, strain BRE1, stronger effect = lower value 0.966 | locus YDL101C, strain DUN1, stronger effect = lower value 0.976 | locus YDL134C, strain PPH21, stronger effect = lower value 0.987 | locus YDL185W, strain tfp1, stronger effect = lower value 0.983 | locus YDL192W, strain arf1, stronger effect = lower value 0.994 | locus YDR001C, strain nth1, stronger effect = lower value 0.984 | locus YDR069C, strain doa4, stronger effect = lower value 0.987 | locus YDR101C, strain arx1, stronger effect = lower value 0.946 | locus YDR137W, strain rgp1, stronger effect = lower value 1.02 | locus YDR150W, strain NUM1, stronger effect = lower value 0.98 | locus YDR159W, strain sac3, stronger effect = lower value 0.944 | locus YDR162C, strain NBP2, stronger effect = lower value 0.997 | locus YDR195W, strain ref2 0.962 | locus YDR297W, strain sur2, stronger effect = lower value 1 | locus YDR318W, strain mcm21, stronger effect = lower value 0.999 | locus YDR334W, strain swr1, stronger effect = lower value 0.925 | locus YDR335W, strain msn5, stronger effect = lower value 0.989 | locus YDR388W, stronger effect = lower value 0.996 | locus YDR392W, strain spt3, stronger effect = lower value 0.984 | locus YDR502C, strain sam2, stronger effect = lower value 0.987 | locus YEL003W, strain gim4, stronger effect = lower value 0.984 | locus YEL037C, strain rad23, stronger effect = lower value 0.984 | locus YEL061C, strain CIN8 (second series), stronger effect = lower value 0.972 | locus YEL061C, strain CIN8, stronger effect = lower value 0.978 | locus YER015W, strain faa2, stronger effect = lower value 0.998 | locus YER016W, strain bim1, stronger effect = lower value 0.992 | locus YER110C, stronger effect = lower value 0.994 | locus YER111C, strain swi4, stronger effect = lower value 1.01 | locus YER155C, strain BEM2 (second series), stronger effect = lower value 0.998 | locus YER155C, strain BEM2, stronger effect = lower value 0.996 | locus YER167W, strain BCK2, stronger effect = lower value 0.99 | locus YFR010W, strain ubp6, stronger effect = lower value 0.998 | locus YGL078C, strain dbp3, stronger effect = lower value 0.988 | locus YGL086W, strain mad1, stronger effect = lower value 0.97 | locus YGL167C, strain pmr1, stronger effect = lower value 1 | locus YGL173C, strain kem1, stronger effect = lower value 0.995 | locus YGL227W, strain vid30, stronger effect = lower value 0.965 | locus YGL240W, strain doc1, stronger effect = lower value 0.996 | locus YGL248W, strain PDE1, stronger effect = lower value 0.979 | locus YGL253W, strain hxk2, stronger effect = lower value 0.987 | locus YGR078C, strain PAC10, stronger effect = lower value 0.97 | locus YGR135W, strain pre9, stronger effect = lower value 1.07 | locus YGR229C, strain SMI1, stronger effect = lower value 1.01 | locus YGR252W, strain gcn5, stronger effect = lower value 1.08 | locus YHR013C, strain ard1, stronger effect = lower value 1.04 | locus YHR027C, strain rpn1, stronger effect = lower value 0.959 | locus YHR030C, strain SLT2, stronger effect = lower value 0.992 and 0.993 | locus YHR079C, strain IRE1 (second series), stronger effect = lower value 0.983 | locus YHR079C, strain IRE1, stronger effect = lower value 1.03 | locus YHR094C, strain hxt1, stronger effect = lower value 1 | locus YHR129C, strain ARP1, stronger effect = lower value 0.991 | locus YHR142W, strain chs7, stronger effect = lower value 0.984 | locus YHR200W, strain rpn10, stronger effect = lower value 0.987 | locus YIL066C, strain RNR3, stronger effect = lower value 0.967 | locus YIL073C, strain SPO22, stronger effect = lower value 1.02 | locus YIL125W, strain kgd1, stronger effect = lower value 0.989 | locus YIR030C, strain dcg1, stronger effect = lower value 0.997 | locus YJL092W, strain hpr5, stronger effect = lower value 0.997 | locus YJL095W, strain BCK1 (second series), stronger effect = lower value 0.987 | locus YJL095W, strain BCK1, stronger effect = lower value 0.978 and 1.01 | locus YJL115W, strain asf1, stronger effect = lower value 0.992 | locus YJL129C, strain trk1, stronger effect = lower value 0.967 | locus YJL134W, strain LCB3, stronger effect = lower value 0.991 | locus YJL154C, strain vps35, stronger effect = lower value 0.991 | locus YJL164C, strain tpk1, stronger effect = lower value 0.993 | locus YJL166W, strain qcr8, stronger effect = lower value 1.01 | locus YJL168C, strain set2, stronger effect = lower value 0.986 | locus YJL187C, strain SWE1 (second series), stronger effect = lower value 0.952 | locus YJL187C, strain SWE1, stronger effect = lower value 0.997 | locus YJR043C, strain POL32, stronger effect = lower value 0.994
